Consider 13 molecules from PubChem BioAssay (NCATS).

One assay concerns the target Furin (Homo sapiens) (UniProt P09958). In words: Furin counterscreen qHTS for Zika virus inhibitors (AID 1347149). Further: nearly all actives have a fitted effect of over 70% in size. Further: potency means the concentration at half of the fitted maximal effect. In short, it runs like this: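 Fluorogenic cleavage of BOC-RVRR-AMC (2 microM final, Km ~15 µM) was monitored (ex 340, em 450 nm) at 37C after 15 min RT preincubation of 5 nM furin with compounds in HEPES pH 7.0 buffer with CaCl2 and Triton X-100. Percent inhibition was fitted to a 4-parameter Hill curve.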

A short description of assay [1]: Confirmatory screen NINDS Rhodamine qHTS for Zika virus inhibitors (AID 1347161). Further: potency means the concentration at half of the fitted maximal effect; nearly all actives have a fitted effect of over 60% in size. In short, it runs like this: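 Enzyme (25 nM, linked NS2B-NS3) was preincubated 15 min with compound in 10 mM Tris-HCl pH 8.0, 0.01% Tween 20. Rhodamine110 substrate (1.5 microM) was then added and fluorescence read at start and after 15 min.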
For orientation: In qHTS, concentration-response curves come from the screen itself.

In assay [2] the target is Rap guanine nucleotide exchange factor 3 (Homo sapiens) (UniProt O95398). In words: Confirmatory qHTS for antagonist of cAMP-regulated guanine nucleotide exchange factor 3 (EPAC1) (AID 1645880). Further: nearly all actives have a fitted effect of over 55% in size. Further: potency means the concentration at half of the fitted maximal effect. The essentials:
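Nucleotide exchange uses 100 nM EPAC1, 250 nM RAP1B-BODIPY-GDP and 50 uM GDP, with compounds in a concentration-titration series. After 5 min at room temperature, fluorescence (480 nm ex/540 nm em) is read every 5 min for 30 min. Data are normalized to control ATA and DMSO.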

The target in assay [3] is Rap guanine nucleotide exchange factor 4 (Homo sapiens) (UniProt Q8WZA2). Description: Confirmatory qHTS for agonist of cAMP-regulated guanine nucleotide exchange factor 4 (EPAC2) (AID 1645884).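 Further: nucleotide exchange releases bodipy-GDP from Rap1 and this lowers its fluorescence; nearly all actives have a fitted effect of over 65% in size.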
Chain of Rap guanine nucleotide exchange factor 4 (Homo sapiens) (Q8WZA2 whole entry, looked up): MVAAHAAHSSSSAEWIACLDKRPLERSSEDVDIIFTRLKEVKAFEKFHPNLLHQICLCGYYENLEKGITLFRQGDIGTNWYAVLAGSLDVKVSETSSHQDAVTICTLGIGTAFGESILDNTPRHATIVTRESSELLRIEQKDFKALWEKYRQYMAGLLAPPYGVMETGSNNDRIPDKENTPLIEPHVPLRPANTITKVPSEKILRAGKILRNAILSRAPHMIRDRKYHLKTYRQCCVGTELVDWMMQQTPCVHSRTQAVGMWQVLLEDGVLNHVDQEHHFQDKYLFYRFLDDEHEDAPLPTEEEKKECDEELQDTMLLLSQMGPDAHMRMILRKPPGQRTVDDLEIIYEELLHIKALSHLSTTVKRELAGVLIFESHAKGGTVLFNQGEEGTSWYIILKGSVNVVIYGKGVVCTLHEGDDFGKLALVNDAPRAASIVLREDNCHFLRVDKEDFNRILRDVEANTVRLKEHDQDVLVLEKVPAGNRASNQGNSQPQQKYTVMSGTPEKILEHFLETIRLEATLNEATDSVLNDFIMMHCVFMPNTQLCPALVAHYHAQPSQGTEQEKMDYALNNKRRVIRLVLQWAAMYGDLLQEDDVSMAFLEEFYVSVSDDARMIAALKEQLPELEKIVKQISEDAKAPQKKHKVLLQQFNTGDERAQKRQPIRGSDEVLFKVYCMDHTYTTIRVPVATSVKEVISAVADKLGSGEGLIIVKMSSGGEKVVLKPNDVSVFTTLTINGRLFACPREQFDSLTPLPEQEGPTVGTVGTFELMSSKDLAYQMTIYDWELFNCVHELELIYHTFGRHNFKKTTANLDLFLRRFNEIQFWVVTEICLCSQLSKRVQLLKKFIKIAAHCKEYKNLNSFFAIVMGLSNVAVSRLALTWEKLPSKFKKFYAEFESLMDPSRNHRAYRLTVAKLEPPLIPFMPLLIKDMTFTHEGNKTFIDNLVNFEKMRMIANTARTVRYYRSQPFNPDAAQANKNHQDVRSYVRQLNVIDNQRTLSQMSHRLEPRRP
Assay [4] shares this target. Description: Confirmatory qHTS for antagonist of cAMP-regulated guanine nucleotide exchange factor 4 (EPAC2) (AID 1645885). Further: nearly all actives have a fitted effect of over 25% in size. Further: potency means the concentration at half of the fitted maximal effect.
Assay [5] is described as follows: HepG2 cells viability qHTS for Zika virus inhibitors (AID 1347168). The essentials: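 Cells seeded at 2.5 x 10^5 cells/mL in DMEM with 4% FBS and attached overnight at 37 degrees C, then exposed to compound for 24 to 48 hours. Viability read as ATP content by CellTiter Glo luminescence.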
Assay [6] is described as follows: Tertiary RLuc qRT-PCR qHTS assay for Zika virus inhibitors (AID 1347169). Further: nearly all actives have a fitted effect of over 55% in size. Further: potency means the concentration at half of the fitted maximal effect. The essentials: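 Vero cells (1,000/well) infected with recombinant ZIKV-RLuc (Cambodian) at MOI 1-2 after compound addition, 48-72 hrs at 37 degrees C. Live-cell Renilla luciferase substrate added; luminescence read after 1-1.5 hrs.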
(In qPCR the cycle at which signal appears reflects the starting amount.)

Assay [7] has as its target Tumor susceptibility gene 101 protein (Homo sapiens) (UniProt Q99816). In words: qHTS Assay for Iinhibitors of HIV-1 Budding by Blocking the Interaction of PTAP/TSG101: Hit Validation (AID 651600). Further: nearly all actives have a fitted effect of over 70% in size. The essentials:
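Fluorescence polarization binding assay: Tsg101 binding domain (10 uM) mixed with compounds and FITC-labeled PTAP peptide (50 nM) in HEPES pH 7.5, 0.15 M NaCl, 0.01% Tween 20, EDTA, TCEP; 20 min at r.t.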

Assay [8] in a line: ZIKV-mCherry secondary qHTS for Zika virus inhibitors (AID 1347158). Further: top concentration of the series differs between compounds. In short, it runs like this: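 Vero cells (5,000/well) were given compound, then infected with ZIKV-mCherry at MOI 1 for 48–72 h at 37 °C. After PFA fixation and Hoechst staining, imaging gave percent mCherry-positive cells. The positivity threshold was RFU above 450, 3 SD over negative controls.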
Assay [9] has as its system Zika virus NS2B-NS3 protease (linked). In words: 384 well plate NINDS AMC confirmatory qHTS for Zika virus inhibitors (AID 1347163). Further: nearly all actives have a fitted effect of over 50% in size. Further: potency means the concentration at half of the fitted maximal effect. The essentials: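 Linked NS2B-NS3 protease (final 5 nM, 30 nM or 60 nM) was preincubated with compounds (final up to 1 mM) for ~15 minutes. Ac-VKTGKR-AMC substrate (final 30 microM) then reacted for 25 minutes at room temperature in the dark. Fluorescence (ex 355/em 460 nm) was normalized to no-enzyme and no-inhibitor controls.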

The target in assay [10] is Cytochrome P450 2C9 (Homo sapiens) (UniProt P11712). Description: Cytochrome P450 family 2 subfamily C member 9 (CYP2C9) small molecule antagonists: luciferase biochemical (cell-free) qHTS assay (AID 1645842; active means well fitted curve in the direction sought with a large enough effect in the repeat runs; an effect the other way counts as inactive or inconclusive; further: series mostly up to about 57 µM; nearly all actives have a fitted effect of over 55% in size). The essentials: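 Luminescence, after 20 min with luciferin detection reagent, reflected CYP2C9 turnover during a 1 h NADPH-driven reaction at 37C. Enzyme-substrate mix contained 0.4% bovine serum albumin and was preincubated with compound 10 min at room temperature.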
Chain of Cytochrome P450 2C9 (Homo sapiens) (P11712 whole entry, looked up): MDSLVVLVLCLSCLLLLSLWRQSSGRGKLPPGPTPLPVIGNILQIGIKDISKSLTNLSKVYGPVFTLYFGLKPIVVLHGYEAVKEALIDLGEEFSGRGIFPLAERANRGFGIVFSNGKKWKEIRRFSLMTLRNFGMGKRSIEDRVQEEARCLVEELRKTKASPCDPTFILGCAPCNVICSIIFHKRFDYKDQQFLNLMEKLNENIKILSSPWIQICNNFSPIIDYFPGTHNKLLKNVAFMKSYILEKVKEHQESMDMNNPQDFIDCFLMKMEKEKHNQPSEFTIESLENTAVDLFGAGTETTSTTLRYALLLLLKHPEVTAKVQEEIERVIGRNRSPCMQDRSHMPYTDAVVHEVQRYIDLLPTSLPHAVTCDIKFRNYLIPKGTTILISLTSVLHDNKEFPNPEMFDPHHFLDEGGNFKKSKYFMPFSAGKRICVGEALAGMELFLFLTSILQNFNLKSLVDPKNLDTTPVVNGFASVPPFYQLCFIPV

Assay [11] deals with Zika virus NS2B-NS3 protease (linked construct). In words: 384 well plate NINDS Rhodamine confirmatory qHTS for Zika virus inhibitors (AID 1347164).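 Further: fluorescence from protease cleavage of Ac-LKRR-rhodamine 110 substrate; nearly all actives have a fitted effect of over 65% in size.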 Further: potency means the concentration at half of the fitted maximal effect. The essentials: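 Linked NS2B-NS3 protease (final 5, 30 or 60 nM) preincubated ~15 minutes with compounds, then 10 microM Ac-LKRR-Rhodamine 110 added. Fluorescence (485/538 nm) read after 25 minutes at room temperature, normalized to no-enzyme and no-inhibitor controls.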

Assay [12] has as its target Rap guanine nucleotide exchange factor 3 (Homo sapiens) (UniProt O95398). Description: Confirmatory qHTS for agonist of cAMP-regulated guanine nucleotide exchange factor 3 (EPAC1) (AID 1645881).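 Further: EPAC1 catalysed release of BODIPY-GDP from Rap1B seen as fluorescence loss; nearly all actives have a fitted effect of over 75% in size.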
In assay [13] the target is Cytochrome P450 1A2 (Homo sapiens) (UniProt P05177). Description: p450-cyp1a2 (AID 410; calls by dose curve; further: potency means the concentration at half of the fitted maximal effect). The essentials: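 20nM CYP1A2 with 100uM Luciferin-ME (at Km) in 100mM KPO4; compound preincubated 10 min, NADPH regeneration added, 60 min at room temperature. Luciferin quantified by luminescence after detection reagent; normalized to 57 uM furafylline.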
Chain of Cytochrome P450 1A2 (Homo sapiens) (P05177 whole entry, looked up): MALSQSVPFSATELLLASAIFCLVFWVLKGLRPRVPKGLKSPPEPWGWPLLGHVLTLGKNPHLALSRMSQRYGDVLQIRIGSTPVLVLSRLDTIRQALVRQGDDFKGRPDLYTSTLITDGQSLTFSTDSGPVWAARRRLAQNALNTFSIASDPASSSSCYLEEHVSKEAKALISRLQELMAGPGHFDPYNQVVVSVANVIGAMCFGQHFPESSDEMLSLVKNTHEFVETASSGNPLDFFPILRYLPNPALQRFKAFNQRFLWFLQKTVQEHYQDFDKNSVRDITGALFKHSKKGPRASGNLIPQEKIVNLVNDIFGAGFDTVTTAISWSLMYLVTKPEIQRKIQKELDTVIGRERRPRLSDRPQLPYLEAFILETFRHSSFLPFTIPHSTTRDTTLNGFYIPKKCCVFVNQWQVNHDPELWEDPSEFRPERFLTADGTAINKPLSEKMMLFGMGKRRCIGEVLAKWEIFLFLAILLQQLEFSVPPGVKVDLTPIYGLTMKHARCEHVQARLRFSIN
The target of assay [14] is Glucocorticoid receptor (Homo sapiens) (UniProt P04150). In words: GR-GFP Redistribution (AID 450;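 active means compounds whose dose series gives a full or clear partial fitted curve of increased nuclear translocation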; further: potency means the concentration at half of the fitted maximal effect). The note with it: U2OS GR-GFP nuclear translocation, laser cytometry, 2 h.
The target in assay [15] is Cytochrome P450 2C9 (Homo sapiens) (UniProt P11712). In words: qHTS Assay for Inhibitors and Substrates of Cytochrome P450 2C9 (AID 883). Further: potency means the concentration at half of the fitted maximal effect; nearly all actives have a fitted effect of over 60% in size. In short, it runs like this:
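10nM CYP2C9 + 100uM Luciferin-H (=KM), 25mM KPO4; cpd 10 min 37C; NADPH regen, 60 min 37C; stop/detect with P450 Glo-Buffer 20 min; luminescence. Norm. to 57uM sulphaphenazole as full inhibition.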

The target in assay [16] is Cytochrome P450 2D6 (Homo sapiens) (UniProt P10635). Description: qHTS Assay for Inhibitors and Substrates of Cytochrome P450 2D6 (AID 891). Further: potency means the concentration at half of the fitted maximal effect; nearly all actives have a fitted effect of over 60% in size. In short, it runs like this:
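Human CYP2D6 (5 nM) with 30 uM Luciferin-ME EGE (at Km) in 100 mM KPO4, compound preincubated 10 min, then NADPH regeneration system for 60 min at room temperature. Luciferin read by luminescence; normalized to 1.43 uM quinidine.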

The target in assay [17] is Cytochrome P450 2C19 (Homo sapiens) (UniProt P33261). Description: qHTS Assay for Inhibitors and Substrates of Cytochrome P450 2C19 (AID 899). Further: potency means the concentration at half of the fitted maximal effect; nearly all actives have a fitted effect of over 60% in size. In short, it runs like this: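 Luminescent read-out of luciferin formed from Luciferin-H EGE (10uM, equal to KM). Enzyme 5nM in 50mM KPO4; compound added, 10 min at 37C, then NADPH regenerating system for 60 min at 37C. Full inhibition defined by 57uM ketoconazole.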
Chain of Cytochrome P450 2C19 (Homo sapiens) (P33261 whole entry, looked up): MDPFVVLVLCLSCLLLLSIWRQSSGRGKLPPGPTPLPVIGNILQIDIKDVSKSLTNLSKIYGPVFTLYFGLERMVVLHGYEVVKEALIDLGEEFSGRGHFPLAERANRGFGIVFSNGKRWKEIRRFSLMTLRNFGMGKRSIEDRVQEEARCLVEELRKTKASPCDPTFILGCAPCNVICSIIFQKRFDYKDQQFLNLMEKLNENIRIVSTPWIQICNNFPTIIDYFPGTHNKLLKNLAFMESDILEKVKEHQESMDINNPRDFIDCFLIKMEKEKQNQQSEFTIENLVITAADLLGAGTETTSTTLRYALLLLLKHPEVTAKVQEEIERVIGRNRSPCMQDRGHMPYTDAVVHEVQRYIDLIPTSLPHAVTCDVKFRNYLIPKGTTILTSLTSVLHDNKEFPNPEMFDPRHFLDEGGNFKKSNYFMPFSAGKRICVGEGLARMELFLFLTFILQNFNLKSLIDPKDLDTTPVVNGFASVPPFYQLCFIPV

Assay [18] has as its target DNA dC->dU-editing enzyme APOBEC-3G (Homo sapiens) (UniProt Q9HC16). Description: qHTS for inhibitors of Vif-A3G interactions: Validation (AID 588379). The essentials: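 HeLa cells stably expressing Vif and A3G-eYFP, 700 cells/well, incubated overnight at 37 deg C, then exposed to compound overnight at 37 deg C. Inhibition of Vif-mediated degradation read as increased yellow fluorescence (Ex 488/Em 500-530) by laser-scanning cytometry.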

In assay [19] the target is Glutathione peroxidase 1 (Homo sapiens) (UniProt P07203). In words: Primary qHTS Assay for Inhibitors of Recombinant Selenoprotein Glutathione Peroxidase 1 (GPX1) (AID 1845191). Further: nearly all actives have a fitted effect of over 65% in size. In short, it runs like this: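 GR-coupled assay: compounds preincubated 30 min at room temperature with GPX1, then reaction started with CHP; final 10 nM GPX1, 1 mM GSH, 0.5 mM CHP, 0.5 mM NADPH, 100 nM GR, 0.01% BSA, pH 7.5 Tris buffer. NADPH fluorescence (340/450 nm) read at 0 and 15 min.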
Chain of Glutathione peroxidase 1 (Homo sapiens) (P07203 whole entry, looked up): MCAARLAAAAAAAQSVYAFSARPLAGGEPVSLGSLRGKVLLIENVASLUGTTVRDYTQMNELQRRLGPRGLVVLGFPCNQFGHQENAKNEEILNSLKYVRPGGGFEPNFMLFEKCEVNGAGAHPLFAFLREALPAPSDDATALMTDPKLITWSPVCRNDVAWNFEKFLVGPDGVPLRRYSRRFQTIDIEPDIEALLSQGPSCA

Values without a mark were called inactive. Inconclusive results are not listed. Active and inactive are the calls of the source. Unless noted, the call rests on the fitted dose curve; in most records, active means well fitted curve in the direction sought with a large enough effect; inconclusive means small, poorly fitted or top-dose-only effect, or another doubt; inactive means no such curve, though single readings can be large; an effect the other way counts as inactive or inconclusive.

Chain of Rap guanine nucleotide exchange factor 3 (Homo sapiens) (O95398 whole entry, looked up): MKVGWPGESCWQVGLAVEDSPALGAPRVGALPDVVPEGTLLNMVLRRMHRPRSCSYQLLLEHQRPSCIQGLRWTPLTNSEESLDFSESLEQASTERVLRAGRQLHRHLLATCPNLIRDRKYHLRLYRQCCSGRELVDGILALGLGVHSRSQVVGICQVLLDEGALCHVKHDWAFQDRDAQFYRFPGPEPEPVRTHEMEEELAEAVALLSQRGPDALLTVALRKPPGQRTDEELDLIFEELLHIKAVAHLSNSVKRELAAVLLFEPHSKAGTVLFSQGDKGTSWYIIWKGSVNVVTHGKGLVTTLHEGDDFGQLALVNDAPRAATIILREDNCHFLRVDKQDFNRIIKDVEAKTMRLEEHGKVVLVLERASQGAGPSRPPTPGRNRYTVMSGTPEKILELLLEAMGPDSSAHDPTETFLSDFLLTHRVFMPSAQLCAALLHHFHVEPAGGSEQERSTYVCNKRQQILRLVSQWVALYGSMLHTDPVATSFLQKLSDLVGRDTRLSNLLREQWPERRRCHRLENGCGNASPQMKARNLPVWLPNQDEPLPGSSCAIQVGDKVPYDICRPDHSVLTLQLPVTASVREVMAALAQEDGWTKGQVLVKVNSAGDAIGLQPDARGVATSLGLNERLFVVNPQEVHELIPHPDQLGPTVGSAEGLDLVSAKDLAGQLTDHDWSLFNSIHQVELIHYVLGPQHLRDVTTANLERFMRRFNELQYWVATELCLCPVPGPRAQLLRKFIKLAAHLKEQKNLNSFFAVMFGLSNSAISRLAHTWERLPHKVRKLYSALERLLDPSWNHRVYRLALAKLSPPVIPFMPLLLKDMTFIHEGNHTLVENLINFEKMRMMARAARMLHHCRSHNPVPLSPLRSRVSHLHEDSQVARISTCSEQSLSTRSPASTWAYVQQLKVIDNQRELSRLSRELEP
Chain of Furin (Homo sapiens) (P09958 whole entry, looked up): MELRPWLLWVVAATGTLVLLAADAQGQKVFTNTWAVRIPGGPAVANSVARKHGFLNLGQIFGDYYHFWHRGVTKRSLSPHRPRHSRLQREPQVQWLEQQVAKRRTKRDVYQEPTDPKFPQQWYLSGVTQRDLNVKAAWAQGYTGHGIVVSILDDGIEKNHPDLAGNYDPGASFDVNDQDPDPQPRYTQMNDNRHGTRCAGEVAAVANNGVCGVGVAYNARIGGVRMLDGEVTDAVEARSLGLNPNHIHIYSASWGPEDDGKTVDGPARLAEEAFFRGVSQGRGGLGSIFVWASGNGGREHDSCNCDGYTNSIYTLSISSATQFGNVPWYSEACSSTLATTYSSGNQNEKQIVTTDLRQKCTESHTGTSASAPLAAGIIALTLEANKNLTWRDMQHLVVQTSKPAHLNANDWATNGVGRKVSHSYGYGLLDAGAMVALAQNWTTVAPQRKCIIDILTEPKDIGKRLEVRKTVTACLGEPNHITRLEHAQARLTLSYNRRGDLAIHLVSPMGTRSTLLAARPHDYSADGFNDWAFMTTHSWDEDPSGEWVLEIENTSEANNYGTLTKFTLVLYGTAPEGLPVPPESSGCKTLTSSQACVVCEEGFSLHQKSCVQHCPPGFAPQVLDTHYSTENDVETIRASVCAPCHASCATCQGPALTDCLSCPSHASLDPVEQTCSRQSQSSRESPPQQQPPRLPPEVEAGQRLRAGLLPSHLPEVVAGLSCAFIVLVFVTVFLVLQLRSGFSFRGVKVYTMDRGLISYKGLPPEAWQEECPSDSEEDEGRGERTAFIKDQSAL
Chain of Tumor susceptibility gene 101 protein (Homo sapiens) (Q99816 whole entry, looked up, the tested form may be a part): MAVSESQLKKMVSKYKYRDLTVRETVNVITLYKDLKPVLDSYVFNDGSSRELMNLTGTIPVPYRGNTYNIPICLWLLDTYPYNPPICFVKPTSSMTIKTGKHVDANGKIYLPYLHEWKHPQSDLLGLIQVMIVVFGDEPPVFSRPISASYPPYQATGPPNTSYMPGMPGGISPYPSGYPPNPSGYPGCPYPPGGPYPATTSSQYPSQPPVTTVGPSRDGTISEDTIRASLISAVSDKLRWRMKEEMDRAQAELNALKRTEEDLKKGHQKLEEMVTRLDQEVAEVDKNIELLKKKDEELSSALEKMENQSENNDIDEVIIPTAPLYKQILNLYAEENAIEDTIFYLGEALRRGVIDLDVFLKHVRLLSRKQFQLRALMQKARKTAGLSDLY

For `CCCCCCc1cc2cc(-c3nnc(-c4cccc(Cl)c4)o3)c(=O)oc2cc1O`, the Potency result (with Furin (Homo sapiens); in assay [2]) was “inactive” throughout. The Potency in assay [1] is 3.55 µM (active); in [4], 7.57 µM (active). For the same molecule, the outcome in [3] was inactive.
On to `CCCCOc1ccc(C2C(=O)N(C3CCCCC3)CC(=O)N2C2CCCCC2)cc1` (configuration not stated), for which the Potency result (in the assay with Furin (Homo sapiens); in assay [5]; in [6]) was “inactive” in each case.
Consider `CC1OC(OC2C(O)CC(OC3C(O)CC(OC4CCC5(C)C(CCC6C5CC(O)C5(C)C(C7=CC(=O)OC7)CCC65O)C4)OC3C)OC2C)CC(O)C1O` (configuration not stated), for which the Potency entry (with Furin (Homo sapiens); in assay [5]) was “inactive” each time. For the same molecule, in assay [6], the Potency is 0.214 µM (active).
As to `CCOC(=O)c1ccc(NC(=O)CSc2nc(-c3cccs3)cc(C(F)(F)F)c2C#N)cc1`, the call in assay [7] was inactive. Moreover, the Potency entry (with Furin (Homo sapiens); in assay [6]) was “inactive” in each case.
For `COc1ccccc1C(=O)Nc1ccc(C(=O)OCc2cc(=O)n3c4c(sc3n2)CCCC4)cc1`, the Potency with Furin (Homo sapiens) was 7.44 µM (active). In addition, the Potency entry in assay [8] and in assay [6] was “inactive” throughout.
Turning to `CCOC(=O)c1cccc(NC(=O)CSc2ncc3c(n2)-c2ccc(Cl)cc2N(Cc2ccccc2)S3(=O)=O)c1`, the Potency result (in the assay with Furin (Homo sapiens); in [8]; in assay [9]) was “inactive” throughout. Besides, the Potency in assay [1] is 44.7 µM (active).
For the molecule `Cc1ccc(-c2nnc(Nc3ccccc3)c3ccccc23)cc1S(=O)(=O)NCc1nc2ccccc2[nH]1`, in the assay with Furin (Homo sapiens), the Potency is 41.8 µM (active). The Potency result in [8], in [9] and in assay [10] was “inactive” in each case.
On to `O=C(OCc1cc(=O)n2nc(C3CC3)sc2n1)c1cccc(NC(=O)c2ccccc2Cl)c1`, for which the Potency result (with Furin (Homo sapiens); in [6]) was “inactive” throughout.
As to `COc1ccc(C(=O)Nc2ccc(C(=O)OCc3cc(=O)n4nc(C(C)C)sc4n3)cc2)cc1`, the Potency with Furin (Homo sapiens) was 59.1 µM (active). Moreover, the Potency result in assay [8] and in assay [6] was “inactive” in each case.
Regarding `O=C(O)COc1ccccc1C1Nc2ccccc2-c2nnc(SCc3ccc(Cl)cc3)nc2O1` (configuration not stated), the Potency result (in the assay with Furin (Homo sapiens); in assay [8]; in assay [6]) was “inactive” in each case. Further, the figures for the Potency in assay [9] and in [11] were 316 µM (active) and 224 µM (active), respectively.
Take `CCOC(=O)c1ccc(NC(=O)CSc2nc(-c3ccc(OC)cc3)cc(C(F)(F)F)c2C#N)cc1`: the Potency result (with Furin (Homo sapiens); in assay [2]; in assay [4]) was “inactive” each time. The call in [12] and in [3] was inactive.
Consider `C=CC(C)(C)c1[nH]c2ccccc2c1C1=C(O)C(=O)C(c2c[nH]c3c(CC=C(C)C)cccc23)=C(O)C1=O`, for which the Potency is 25.1 µM (active) in [13]; > 46 µM in assay [14]; 7.94 µM (active) in assay [15]; 0.0063 µM (active) in assay [16]; 1.26 µM (active) in assay [17]; 49.4 µM (active) in assay [1]. For the same molecule, the Potency is 11.2 µM (active) in [9], 0.631 µM (active) in assay [11] and 4.98 µM (active) in [2]. The Potency result (in assay [18]; in the assay with Furin (Homo sapiens); in assay [5]; in assay [19]) was “inactive” each time. Further, the result in assay [12] was inactive.
As for `CCOC(=O)c1ccc(NC(=O)CSc2nc(-c3ccc(F)cc3)cc(C(F)(F)F)c2C#N)cc1`, the Potency entry (with Furin (Homo sapiens); in assay [9]; in assay [11]) was “inactive” throughout.
